# “And” between values parts separate entries of the source, which are not always exact repeats. Equal entries are not always repeated. Out of some 360,000 compounds screened, about 17,000 (4.7%) were called active. Another 5% or so got no clear call; they are omitted. What follows is part of a selection rich in actives, with near analogues and random picks from the rest. Unmarked numbers belong to inactive results. Cut-off read from the data, not from the text of the source: active = activity change below about -50%; inconclusive = mostly about -30% to -49%; inactive = weaker than that.
# Assay: qHTS for Inhibitors of Inflammasome Signaling: IL-1-beta AlphaLISA Primary Screen
# Details: THP-1 LPS/ATP IL-1B secretion, 16 h; at 57.5 µM, stronger effect = lower value
# In short: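 THP-1 cells pretreated 1 hr with compounds (up to 57.5 uM final), then stimulated with LPS (250 ng/mL final) plus ATP (1.25 mM final); secreted IL-1B measured by AlphaLISA after 16 hr, decreased signal indicating inhibition.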
# % is set by controls: 0 for no effect and ±100 for the full control effect.
row,SMILES,activity change
1,CN(C)CCCN(C(=O)c1ccc(S(=O)(=O)N2CCCCCC2)cc1)c1nc2cc3c(cc2s1)OCCO3,-66.5% (active)
2,COc1ccc(N)c(C)c1,-25.8%
3,COc1cc(/C=N/n2c(C)n[nH]c2=S)ccc1OCc1ccccc1,20.1%
4,C=CCOc1ccc(Cl)cc1CNCCCN1CCOCC1,-12.8%
5,CCc1ccccc1NC1c2ccccc2C(=O)N1c1cccnc1 (stereo not drawn),0%
6,Cc1ccc(NC(=O)c2cnc(SCC(=O)NCC3CCCO3)n(C)c2=O)cc1 (stereo not drawn),-103% (active)
7,C[C@@H]1CN([C@@H](C)CO)C(=O)c2cc(Br)cnc2O[C@H]1CN(C)Cc1ccc(-c2ccccc2)cc1,-13.1%
8,COc1ccccc1Cc1c(-c2ccc(Cl)cc2)nc2c3ccccc3ccn12,4.19%
9,OCC1(CCOc2ccccc2)CCN(Cc2cn[nH]c2-c2ccccc2)CC1,-2.13%
10,O=C(Nc1ccc(F)c([N+](=O)[O-])c1)C1CC(=O)N(Cc2ccccc2)C1 (stereo not drawn),-91% (active)
11,CCCCc1ccc(S(=O)(=O)NC(=O)C2(C)CCN2C(=O)c2c(C)noc2C)cc1 (stereo not drawn),24.9%
12,O=S1(=O)CC(N2CCN(Cc3ccccc3F)CC2)CN1Cc1cn(Cc2cccc(C(F)(F)F)c2)nn1 (stereo not drawn),-6.73%
13,CCCS(=O)(=O)NC(=O)C1(C)CCCN(C(=O)c2cc(C)on2)C1 (stereo not drawn),19.3%
14,C[n+]1cccc(C(=O)O)c1,-10.8%
15,CCOC(=O)C1=CC[C@@H](c2ccncc2)N(S(=O)(=O)c2ccc(C)cc2)C1,57.8%
16,Cc1ccc(OCCNC(=O)c2cccc(S(=O)(=O)N3CCN(Cc4ccccc4)CC3)c2)cc1,-14.6%
17,Cc1cccc(C=CC(=O)c2ccc(Cl)cc2)c1,-29.5%
18,CC(=O)Nc1ccc(NC(=O)c2ccc3c(c2)C(=O)N(c2ccccc2C)C3=O)cc1,0%
19,COC(=O)[C@@]12C[C@@H](CC(=O)N3CCCCC3)C(=O)N(Cc3ccc4c(c3)OCO4)C1=CCC(C)(C)C2,-13.6%
20,Cc1ccc(S(=O)(=O)N2CCCC2C(=O)OCc2nc3sc(C)c(C)c3c(=O)[nH]2)cc1 (stereo not drawn),-4.97%

row,SMILES,activity change
1,CCOC(=O)c1cc2c(n(-c3ccc(C)cc3)c1=O)CCCC2=O,-18.1%
2,CCCOc1ccc(F)cc1-c1cc(C(=O)Nc2ccc(F)cc2)[nH]n1,3.22%
3,Cc1cccc2cc(CN(Cc3ccc4c(c3)OCO4)Cc3nnnn3C3CCCC3)c(=O)[nH]c12,-54.8% (active)
4,COc1ccc(NS(=O)(=O)c2ccc(C)c(C(=O)NCC(c3cccs3)N3CCOCC3)c2)cc1 (stereo not drawn),2.47%
5,COc1ccccc1C(=O)Nc1ccc(NC(=O)c2ccco2)c(C)c1,-55.2% (active)
6,C=CCn1c(Cn2nnc3ccccc32)nnc1SCC(=O)N/N=C/c1cc(Br)cc(OC)c1O,1%
7,Cc1ccc(S(=O)(=O)N(C)c2ccc(OCC(=O)NC3=NCCS3)cc2)cc1,23%
8,O=C(CSc1cccc[n+]1[O-])c1ccc(Cl)cc1,-5.03%
9,CC(=O)c1cccc(-c2cnc3c(NC=O)cc(-c4ccc(N5CCN(C)CC5)cc4)cn23)c1,108%
10,CC(=O)c1ccc(-c2cnc3c(NC=O)cc(-c4cccc(NS(C)(=O)=O)c4)cn23)cc1,-68.2% (active)
11,C[C@@H]1NS(=O)(=O)c2cc(Cl)ccc2O[C@@H]1c1ccccc1,-5.88%
12,CCn1cc(C(=O)NC2CCCCCC2)c(=O)c2cc(S(=O)(=O)N3CCCCC3)ccc21,-14.9%
13,COc1ccc(-c2nc3cnccn3c2NC2CCCCC2)cc1-c1cccc(Cl)c1,-76.6% (active) and -52.7% (active)
14,O=C(Nc1cc(-c2nc3ncccc3o2)ccc1Cl)c1ccco1,4.47%
15,COC(=O)c1ccc2nc(-c3ccc(C)cc3)c(Cc3ccc(OC)cc3C)n2c1,16%
16,CCOC(=O)[C@]12CCCC=C1N(CCC1=CCCCC1)C(=O)[C@H](CC(=O)N1CCCCC1)C2,19.5%
17,COc1cc2[nH]c(O)c(C=O)c2cc1OC,-8.17%
18,Cc1sc2ncnc(N3CCC(C(=O)NNC(=O)c4ccc(F)cc4)CC3)c2c1C,-23.3%
19,CC(C)Cc1ccc(-c2cc3nc(NCc4cccc(Cl)c4)ccn3n2)cc1,16.6%
20,Cc1ccc(S(=O)(=O)NN=C2CC(C)(C)CC(=O)C2(C)C)cc1,0.854%

row,SMILES,activity change
1,COc1cc(CNC2CCCC2)c(Br)cc1OCc1ccccc1,-92.7% (active)
2,CCOCC(=O)Nc1ncc(S(=O)(=O)c2ccc([N+](=O)[O-])cc2)s1,20.1%
3,Cc1cccc(-c2noc(-c3ccc(F)cc3)n2)c1,19.9%
4,CCOC(=O)C1CCCN(C(=O)c2ccc(C)c(S(=O)(=O)N3CCCCC3)c2)C1 (stereo not drawn),4.44%
5,CC(C)Nc1ncnc2c1ncn2[C@H]1CN(Cc2ccncc2)C[C@@H](CO)O1,22.2%
6,CCc1ccc(NC(=O)N[C@H](C(=O)O)C(C)CC)cc1 (stereo partly drawn),21.9%
7,CCc1cc2c(N3CCN(c4nnc(CC)s4)CC3)ncnc2s1,-71.6% (active)
8,O=C(COC(=O)c1ccc[nH]c1=O)Nc1ccc2c(c1)OC(F)(F)O2,23.1%
9,CCOC(=O)c1cc(-c2sc(NC(=O)c3ccccc3)nc2C)n(-c2ccc(Br)cc2)n1,-4.38%
10,CC1=C(C(=O)N2CCOCC2)CC(CC(=O)NCC2CCCCC2)C(=O)N1Cc1ccc(F)cc1 (stereo not drawn),3.54%
11,COC(=O)C1=CN(c2c(C)cc(C)cc2C)C(N)=C(C#N)C1c1cccc(F)c1 (stereo not drawn),-11.3%
12,COC(=O)c1ccccc1Sc1c(/C=N/OCc2ccc(Cl)cc2)c(C(F)(F)F)nn1C,20.2%
13,Cc1ccc(CNC(=O)CCNC(=O)Cn2ccc3ccccc3c2=O)cc1,-21.6%
14,O=C1OCCN1C(=O)[C@H]1[C@H](c2ccc(F)cc2)C(c2ccccc2)=NN1c1ccc(Br)cc1,-15.9%
15,CCCCCCCCCCOC(=O)Cn1c(COc2cccc(OC)c2)[n+](C)c2ccccc21,-79.3% (active)
16,COc1ccc(S(=O)(=O)N2CCN(C(C)C(=O)Nc3ccc(C(C)C)cc3)CC2)cc1 (stereo not drawn),-16.4%
17,CCN(CC)CCNC(=O)Cn1cnc2sc(C)c(S(=O)(=O)N3CCOCC3)c2c1=O,14.7%
18,COc1ccc(NC(=O)N(C)C[C@@H]2OCc3cn(nn3)CCCC(=O)N([C@H](C)CO)C[C@H]2C)c(OC)c1,9.8%

# Reference: PubChem BioAssay AID743279 (National Center for Advancing Translational Sciences (NCATS), 2014)
